# Source: the supplement of paper PMC8728848
# Shown is part of a subset that was picked to be rich in the strongest signals.
# Legend:
# Assay in all cases: glycan array binding signal (z-score within array); higher = stronger binding
# Settings in all cases: glycan notation: IUPAC condensed, linker removed
# [1] = biological target: Fuc(a1-2)Gal(b1-3)GlcNAc(b1-2)Man(a1-3)[Fuc(a1-2)Gal(b1-3)GlcNAc(b1-2)Man(a1-6)]Man(b1-4)GlcNAc(b1-4)GlcNAc
# In short: (§1)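 Negative Z-scores can be read as non-binding. The Z-score is calculated within each array and then averaged across arrays of one protein sequence at different concentrations or buffers and across linkers. Arrays, 3228 in all, were curated from the Consortium for Functional Glycomics database and kept only where the protein sequence was available.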
# [2] = biological target: Fuc(a1-2)Gal(b1-3)GlcNAc(b1-3)[Fuc(a1-2)Gal(b1-3)GlcNAc(b1-6)]GalNAc
# In short: as §1
# [3] = biological target: Fuc(a1-2)Gal(b1-4)GlcNAc(b1-3)Gal(b1-4)GlcNAc(b1-2)Man(a1-3)[Fuc(a1-2)Gal(b1-4)GlcNAc(b1-3)Gal(b1-4)GlcNAc(b1-2)Man(a1-6)]Man(b1-4)GlcNAc(b1-4)GlcNAc
# In short: as §1
# [4] = biological target: Fuc(a1-2)Gal(b1-4)GlcNAc(b1-3)[Fuc(a1-2)Gal(b1-4)GlcNAc(b1-6)]GalNAc
# In short: as §1
# [5] = biological target: Fuc(a1-2)Gal(b1-4)GlcNAc6S
# In short: as §1
# [6] = biological target: Fuc(a1-2)Gal6S(b1-3)GlcNAc6S
# In short: as §1
# [7] = biological target: Fuc(a1-2)[GalNAc(a1-3)]Gal(b1-4)GlcNAc(b1-6)GalNAc
# In short: as §1
# [8] = biological target: Fuc(a1-2)[GalNAc(a1-3)]Gal(b1-4)[Fuc(a1-3)]GlcNAc(b1-3)GalNAc
# In short: as §1
# Fuc(a1-3)GlcNAc = biological target: Fuc(a1-3)GlcNAc
# In short: as §1
# [9] = biological target: Fuc(a1-3)[Gal(b1-4)]Glc6S
# In short: as §1
# [10] = biological target: Fuc(a1-3)[Gal(b1-4)]GlcNAc6S
# In short: as §1
# [11] = biological target: Fuc(a1-3)[Gal3S(b1-4)]GlcNAc6S
# In short: as §1
# [12] = biological target: Gal(a1-3)Gal(b1-4)[Fuc(a1-3)]GlcNAc
# In short: as §1
# Gal(b1-3)GalNAc = biological target: Gal(b1-3)GalNAc
# In short: as §1
# [13] = biological target: Gal(b1-3)GalNAc(a1-3)[Fuc(a1-2)]Gal(b1-4)Glc
# In short: as §1
# [14] = biological target: Gal(b1-3)GlcNAc(b1-2)Man(a1-3)[Gal(b1-3)GlcNAc(b1-2)Man(a1-6)]Man(b1-4)GlcNAc(b1-4)GlcNAc
# In short: as §1
# [15] = biological target: Gal(b1-3)GlcNAc(b1-3)Gal(b1-4)GlcNAc
# In short: as §1
# [16] = biological target: Gal(b1-3)GlcNAc(b1-3)Gal(b1-4)GlcNAc(b1-2)[Gal(b1-3)GlcNAc(b1-3)Gal(b1-4)GlcNAc(b1-6)]Man(a1-6)[Gal(b1-3)GlcNAc(b1-3)Gal(b1-4)GlcNAc(b1-2)Man(a1-3)]Man(b1-4)GlcNAc(b1-4)[Fuc(a1-6)]GlcNAc
# In short: as §1
# [17] = biological target: Gal(b1-3)GlcNAc(b1-6)[Gal(b1-3)]GalNAc
# In short: as §1
# Gal(b1-3)GlcNAc6S = biological target: Gal(b1-3)GlcNAc6S
# In short: as §1
# [18] = biological target: Gal(b1-3)[Neu5Ac(b2-6)]GalNAc
# In short: as §1
# [19] = biological target: Gal(b1-4)GlcNAc(b1-2)Man(a1-6)[GlcNAc(b1-2)Man(a1-3)]Man(b1-4)GlcNAc(b1-4)GlcNAc
# In short: as §1
# [20] = biological target: Gal(b1-4)GlcNAc(b1-3)Gal(b1-4)GlcNAc(b1-3)Gal(b1-4)GlcNAc(b1-2)Man(a1-3)[Gal(b1-4)GlcNAc(b1-3)Gal(b1-4)GlcNAc(b1-3)Gal(b1-4)GlcNAc(b1-2)Man(a1-6)]Man(b1-4)GlcNAc(b1-4)GlcNAc
# In short: as §1
# [21] = biological target: Gal(b1-4)GlcNAc(b1-3)Gal(b1-4)GlcNAc(b1-3)Gal(b1-4)GlcNAc(b1-3)Gal(b1-4)GlcNAc(b1-2)Man(a1-3)[Gal(b1-4)GlcNAc(b1-3)Gal(b1-4)GlcNAc(b1-3)Gal(b1-4)GlcNAc(b1-3)Gal(b1-4)GlcNAc(b1-2)Man(a1-6)]Man(b1-4)GlcNAc(b1-4)[Fuc(a1-6)]GlcNAc
# In short: as §1
# [22] = biological target: Gal(b1-4)GlcNAc(b1-3)Gal(b1-4)GlcNAc(b1-3)Gal(b1-4)GlcNAc(b1-3)Gal(b1-4)GlcNAc(b1-2)[Gal(b1-4)GlcNAc(b1-3)Gal(b1-4)GlcNAc(b1-3)Gal(b1-4)GlcNAc(b1-3)Gal(b1-4)GlcNAc(b1-6)]Man(a1-6)[Gal(b1-4)GlcNAc(b1-3)Gal(b1-4)GlcNAc(b1-3)Gal(b1-4)GlcNAc(b1-3)Gal(b1-4)GlcNAc(b1-2)Man(a1-3)]Man(b1-4)GlcNAc(b1-4)[Fuc(a1-6)]GlcNAc
# In short: as §1
# [23] = biological target: Gal(b1-4)GlcNAc(b1-3)GalNAc
# In short: as §1
# Gal(b1-6)Gal = biological target: Gal(b1-6)Gal
# In short: as §1
# Gal6P(b1-4)GlcNAc = biological target: Gal6P(b1-4)GlcNAc
# In short: as §1
# GalNAc(a1-3)Gal = biological target: GalNAc(a1-3)Gal
# In short: as §1
# GalNAc(b1-3)Gal = biological target: GalNAc(b1-3)Gal
# In short: as §1
binder,measurement,setting,value
Agalectin (Anopheles gambiae) (protein) MSNRPFTAKFPRYPENGDEVFIRGKLKDDAKSFSVNFCLPRPAQVAEHQTPPYIALHFKTIYDERDDTSRVVLNWKNLQWQQEEVLDNYWHVDRSQTFRVVFRLHEDCIKVFVNSVDHPPDYQFPVQLPLDQIESIELWDDVEHVEEISFRYDNGNSY,glycan array binding signal (z-score),[1],5.71
same,glycan array binding signal (z-score),[2],4.19
same,glycan array binding signal (z-score),[3],-0.148
same,glycan array binding signal (z-score),[4],-0.321
same,glycan array binding signal (z-score),[5],-0.769
same,glycan array binding signal (z-score),[6],-0.208
same,glycan array binding signal (z-score),[7],0.074
same,glycan array binding signal (z-score),[8],-0.12
same,glycan array binding signal (z-score),Fuc(a1-3)GlcNAc,-1.07
same,glycan array binding signal (z-score),[9],-0.632
same,glycan array binding signal (z-score),[10],0.34
same,glycan array binding signal (z-score),[11],-0.759
same,glycan array binding signal (z-score),[12],-0.066
same,glycan array binding signal (z-score),Gal(b1-3)GalNAc,-0.47
same,glycan array binding signal (z-score),[13],-0.559
same,glycan array binding signal (z-score),[14],1.66
same,glycan array binding signal (z-score),[15],-0.854
same,glycan array binding signal (z-score),[16],3.14
same,glycan array binding signal (z-score),[17],-1.37
same,glycan array binding signal (z-score),Gal(b1-3)GlcNAc6S,-1.14
same,glycan array binding signal (z-score),[18],0.408
same,glycan array binding signal (z-score),[19],-0.688
same,glycan array binding signal (z-score),[20],2.89
same,glycan array binding signal (z-score),[21],3.26
same,glycan array binding signal (z-score),[22],-0.07
same,glycan array binding signal (z-score),[23],-0.509
same,glycan array binding signal (z-score),Gal(b1-6)Gal,-1.18
same,glycan array binding signal (z-score),Gal6P(b1-4)GlcNAc,-0.335
same,glycan array binding signal (z-score),GalNAc(a1-3)Gal,-0.221
same,glycan array binding signal (z-score),GalNAc(b1-3)Gal,-0.678
